From PubChem BioAssay AID588335 (The Scripps Research Institute Molecular Screening Center, 2011)
Out of some 360,000 compounds screened, about 4,500 (1.2%) were called active. No stated cut-off is given here; in the data, active means inhibition above about 30%; inactive means the rest. Many of the other results were omitted from the sample, so actives are more common in it than they were.

test: inhibition of GDH and TPI enzymes – biochemical, absorbance, full deck, artefact control for M. tuberculosis FBA inhibitor project, primary screen (AID 588335); details: GDH-TPI coupled enzyme counterscreen, NADH absorbance; at 4.8 µM; active compounds read high;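 further: 0% = DMSO wells and 100% = wells lacking the enzyme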

SMILES	inhibition
O=C(NCc1ccco1)/C(=C\c1cccc([N+](=O)[O-])c1)NC(=O)c1ccco1	16.8% (inactive)
CSc1ncccc1C(=O)Nc1nc2ccc(F)cc2s1	8.2% (inactive)
COc1cc(/C=N/NC(=S)Nc2cccnc2)cc(OC)c1O	31.5% (active)
NC(=S)c1ccc(C(N)=S)o1	33.3% (active)
C[C@H]1Cn2cnc(C(=O)N[C@@H](Cc3c[nH]c4ccccc34)C(=O)OC(C)(C)C)c2C(=O)N1	7.22% (inactive)
O=C(Nc1ccc(C(=O)O)cc1)/C(=C\c1ccccc1)NC(=O)c1ccc(Br)cc1	-8.77% (inactive)
O=C(Nc1ccc(Cl)cc1)c1cccc(OC(=S)N2CCOCC2)c1	-5.96% (inactive)
COc1ccc(-c2ccc(C(=O)NCCN3CCOCC3)c3occc23)c(C)c1	-2.68% (inactive)
O=C(Nc1ccc2c(c1)nc1n2CCCCC1)c1cc(S(=O)(=O)N2CCOCC2)ccc1Cl	-14.1% (inactive)
CCN(/N=C/c1ccc(N(C)C)cc1)c1nc2ccccc2[nH]1	31.3% (active)
CCN(CCn1cccn1)Cc1cn[nH]c1-c1ccc(OC)cc1F	0.63% (inactive)
Cc1ccc(O)c(CCc2ccccc2)n1	5.82% (inactive)
Cn1c(SCC(=O)Nc2ccc(Cl)cc2)nc(O)cc1=O	4.39% (inactive)
N#CCC(=O)N/N=C/c1ccc(SCC(=O)Nc2ccccc2)o1	15.4% (inactive)
CCN(CC)c1ccc(NC(=O)CCc2nnc3ccc(N4CCCCC4)nn23)c(C)c1	13.9% (inactive)
NC1=NC(=O)S/C1=C\c1ccc(O)cc1	15.8% (inactive)
CCCCn1c(N)c(N(CCC(C)C)C(=O)COC(=O)c2ccc(CC)cc2)c(=O)[nH]c1=O	9.06% (inactive)
Oc1oc(-c2ccccc2Br)nc1/C=N/c1ccccn1	15.5% (inactive)
COCCN(CCOC)S(=O)(=O)c1ccc(C(=O)Nc2nc3c(s2)CCc2ccccc2-3)cc1	9.74% (inactive)
CCn1nc(NC(=O)c2ccco2)c2cc3ccc(C)cc3nc21	-4.08% (inactive)
CCN(C(=O)Nc1cccc2ccccc12)c1ccccc1	3.9% (inactive)
C=CC(COCc1ccccc1)N(Cc1ccccc1)S(=O)(=O)c1ccccc1Br (stereo not drawn)	9.24% (inactive)
CCN(CC)c1ccc(/C=N/NC(=O)CNC(=O)c2cccnc2)cc1	33.1% (active)
CN(CC1CCCO1)S(=O)(=O)c1ccc(C(=O)Nc2ccc(F)cc2)cc1 (stereo not drawn)	4.12% (inactive)

SMILES	inhibition
CCCC(CCC(=O)OC)(C(=O)OCC)c1csc(N)n1 (stereo not drawn)	13% (inactive)
Cc1c(C(=O)NC2CCCCC2)oc2ccccc12	5.98% (inactive)
COc1ccc2nc(C)cc(Nc3cccc(C(=O)O)c3)c2c1	32.2% (active)
COc1ccc(/C=N\NC(=O)c2sc(N)nc2C)cc1OC	40.4% (active)
CCOC(=O)c1ccn(-c2nc(-c3ccco3)cc(C(F)(F)F)n2)n1	35.1% (active)
O=C1/C(=C\c2ccc3c(c2)OCO3)N2CCC1CC2	33.3% (active)
O=C(N/C(=C\c1ccc([N+](=O)[O-])cc1)C(=O)N1CCOCC1)c1cccc(Br)c1	28.7% (inactive)
CCCCn1c(O)c(N=NC(=O)Cn2c(C(F)(F)F)nc3ccccc32)c2ccccc21	-14.8% (inactive)
COc1cc2cc(C(=O)N/N=C/c3cccc(OC)c3OC)[nH]c2cc1OC	53.6% (active)
Cc1ccc(NC(=O)/C(=C\c2ccccc2)NC(=O)c2ccco2)cc1	21.3% (inactive)
O=C(C1CCCO1)N1CCC(c2nc3ccccc3[nH]2)CC1 (stereo not drawn)	-7.92% (inactive)
O=C(CNC(=O)OCc1ccccc1)Oc1cc2oc(=O)cc(-c3ccccc3)c2cc1Cl	31.2% (active)
Cc1cc(C)nc(NS(=O)(=O)c2ccc(N/C=C\C(=O)c3cccs3)cc2)n1	10.6% (inactive)
COc1ccc(S(=O)(=O)N2CCN(C(=O)c3cccs3)CC2)cc1OC	-5.51% (inactive)
O=C(NN=Cc1ccc(N2CCOCC2)cc1)c1cc2ccccc2cc1O	50.6% (active)
OC(c1ccccc1)c1nc(-c2cnc3ccccc3c2)cs1 (stereo not drawn)	-3.54% (inactive)
Cn1c(=O)cc(OCC(=O)N2CCN(c3ccccc3F)CC2)c2ccccc21	2.59% (inactive)
CCCNC(=O)N1CCC(c2ccc3c(c2)OCO3)CC1	-5.17% (inactive)
CCOC(=O)c1sc(NC(=O)C2CSC3(C)CCC(=O)N23)nc1C (stereo not drawn)	4.14% (inactive)
CCOC(=O)C(C)n1cnc2c(nnn2-c2cccc(OC)c2)c1=O (stereo not drawn)	-6.44% (inactive)
O=C(COc1ccc2c3c(c(=O)oc2c1)CCCC3)NCC(O)c1ccccc1 (stereo not drawn)	10.6% (inactive)
COc1ccc(/C=C/C(=O)Nc2ccc3c(c2)OCCO3)cc1OC	33.3% (active)
CCCn1nc(NS(=O)(=O)c2ccc(F)cc2)c2cc3ccccc3nc21	6.9% (inactive)
CC(=O)Nc1ccc(S(=O)(=O)Nc2nc3n(n2)C(c2ccccc2)CC(=O)N3)cc1 (stereo not drawn)	0.72% (inactive)

SMILES	inhibition
O=C(Nc1ccc(N2CCOCC2)cc1)c1cccc2c(-c3ccc(F)c(F)c3)coc12	1.77% (inactive)
CCCCc1cc(=O)oc2cc(C)cc(OCc3nn[nH]n3)c12	22% (inactive)
CC1C(=O)Nc2ccccc2N1C(=O)c1c(F)cccc1F (stereo not drawn)	-1.38% (inactive)
O=C(O)CC(c1ccccc1F)N1Cc2ccccc2C1=O (stereo not drawn)	-3.95% (inactive)
COC(=O)Cn1c(=NC(=O)CSCC(=O)Nc2cc(C)on2)sc2ccccc21	3.99% (inactive)
CN(C)S(=O)(=O)c1cccc(NC(=O)COC(=O)c2cc(=O)[nH]c(=O)[nH]2)c1	-1.24% (inactive)
O=C(NCc1ccccc1Cl)C1CCN(c2ncnc3c2nc2n3CCCCC2)CC1	-11.1% (inactive)
Cc1ccnc(NC(=O)c2ccc(Cl)c([N+](=O)[O-])c2)c1	8.28% (inactive)
COc1cc(/C=C/C(=O)Nc2ccc(OC)c(S(=O)(=O)N3CCOCC3)c2)ccc1OCC#N	34.9% (active)
CCOC(=O)c1cc2cc3ccccc3cc2oc1=O	38.1% (active)
COc1ccc(O)c(/C=N/N=C/c2cccc([N+](=O)[O-])c2)c1	-12.3% (inactive)
Cc1ccc(C(=O)N[C@H](C(=O)N2CCN(c3ncccn3)CC2)C(C)C)cc1	4.42% (inactive)
O=c1oc2c(CN3CCCCC3)c(O)ccc2c2c1CCCCC2	30.6% (active)
CCC(C)[C@H](NC(=O)N1c2ccccc2NC(=O)[C@@H]1C(C)C)C(=O)N[C@@H](Cc1ccccc1)C(=O)O (stereo partly drawn)	10.8% (inactive)
Oc1cccc(CCc2ccccn2)c1	7.36% (inactive)
Cc1ccccc1Nc1scc(-c2ccc(Br)cc2)[n+]1-c1ccccc1C	-1.89% (inactive)
O=C(COC(=O)c1ccccc1C(=O)c1ccccc1)c1ccco1	-5.13% (inactive)
O=C1C=C(c2ccnc3cc(Cl)ccc23)C[C@@H](c2ccc3c(c2)OCO3)C1	1.34% (inactive)
O=C(OCCN1C(=O)c2ccccc2C1=O)[C@@H]1CC(O)CN1S(=O)(=O)c1ccccc1[N+](=O)[O-] (stereo partly drawn)	3.16% (inactive)
COc1cc(C(=O)N2CCN(S(=O)(=O)c3ccc(C(C)C)cc3)CC2)ccc1OCC(=O)N1CCOCC1	-5.56% (inactive)
CCOc1ccc(NC(=O)CSc2nc3ccccc3c(=O)n2Cc2cccs2)cc1	6.55% (inactive)
O=C(CSc1nc(-c2ccco2)cc(C(F)(F)F)n1)N1CCc2ccccc2C1	10.9% (inactive)
COc1ccc(/C=N/NC(=O)c2ccc3c(c2)OCCO3)c(OC)c1	35.4% (active)
O=C(N/N=C/C=C/c1ccccc1)C1CC1(c1ccccc1)c1ccccc1 (stereo not drawn)	21.3% (inactive)

SMILES	inhibition
O=C(CNS(=O)(=O)c1ccc2c(c1)OCCCO2)N1CCN(c2ccc(F)cc2)CC1	6.99% (inactive)
COc1cc(NC(=O)C2=CC(c3ccco3)=NS(=O)(=O)N2C)cc(OC)c1OC	30.4% (inactive)
O=C(CCNS(=O)(=O)c1ccc(Br)s1)NCc1ccccc1Cl	-5.73% (inactive)
CC(=O)Nc1ccc(S(=O)(=O)NCC(=O)OCC(=O)c2ccc[nH]2)cc1	4.57% (inactive)
CCn1c(Cc2ccc(OC)cc2)nnc1SCC(=O)Nc1ccc(N2CCOCC2)cc1	-0.78% (inactive)
CC1CCCCC1NC(=O)COC(=O)Cc1ccc(Br)cc1 (stereo not drawn)	0.32% (inactive)
O=C(COC(=O)c1ccc(N2CCCC2=O)cc1)c1ccc(OC(F)F)cc1	2.55% (inactive)
CC(C(=O)NC1CCCCC1)N1C(=O)c2cccc3cccc1c23 (stereo not drawn)	8.59% (inactive)
O=C1C2C3C=CC(C4CC34)C2C(=O)N1/N=C/c1ccc(-c2ccccc2[N+](=O)[O-])o1 (stereo not drawn)	50.6% (active)
Cn1cccc1/C=N/NC(=O)c1ccc(OC(F)(F)C(F)F)cc1	35.9% (active)
CC1=C(C(=O)Nc2cc(C)ccn2)C(c2cnn(C)c2)C2=C(CC(c3ccccc3)CC2=O)N1 (stereo not drawn)	16.7% (inactive)
CC(C)Oc1ccc(C2NC(=O)NC2=O)cc1 (stereo not drawn)	1.41% (inactive)
COc1ccc(C(=O)CCC(=O)Nc2cccnc2)c(OC)c1	-6.9% (inactive)
O=C(CN1C(=O)/C(=C/c2ccccc2F)Sc2ccccc21)NCc1cccnc1	12.4% (inactive)
Cc1c(NC(=O)C(C)OC(=O)c2c3c(nc4ccccc24)CCC(C)C3)c(=O)n(-c2ccccc2)n1C (stereo not drawn)	3.38% (inactive)
Cc1c(C=O)c2ccccn2c1C(=O)c1ccncc1	23.7% (inactive)
Cc1cccc(N2CCN(C(=O)CCS(=O)(=O)c3ccc4c(c3)NC(=O)C(C)S4)CC2)c1C (stereo not drawn)	-2.95% (inactive)
O=C1c2ccccc2-c2ccccc2NC1O (stereo not drawn)	-4.42% (inactive)
CCc1nnc(NC(=O)c2ccco2)s1	15.9% (inactive)
O=C(N/N=C/c1cc([N+](=O)[O-])ccc1O)/C(=C\c1cccs1)NC(=O)c1ccccc1	15.7% (inactive)
O=C(Nc1nnc(Cc2ccc(Cl)cc2)s1)c1ccncc1	16.2% (inactive)
